Measurements as given in PubChem BioAssay (NCATS).
Inconclusive results are not listed. Active and inactive are the calls of the source. Unless noted, the call rests on the fitted dose curve.

How the values were obtained:
[1] = target: Estrogen receptor (Homo sapiens) (UniProt P03372); assay: qHTS assay for small molecule antagonists of estrogen receptor alpha signaling (AID 588513; active means well fitted curve in the direction sought with a large enough effect in the signal ratio, with a control signal flat, not every such curve was filed as active; the % refers to the signal ratio; further: on the % scale 0 is the no-effect control and ±100 the full control effect)
Procedure, shortened: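 Beta-lactamase reporter, antagonist mode, HEK 293 GripTite cells; 0.5nM E2 stimulus, 18 h, 37 C; CCF4 dye 2 h RT; fluorescence. IC50 and efficacy from Hill fits, normalized to E2 and DMSO.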

[2] = qHTS assay for small molecule antagonists of peroxisome proliferator-activated receptor delta signaling (AID 588535); settings: HEK293T PPARd-UAS-bla, beta-lactamase FRET ratio, 18 h; 460 nm channel;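 further: cells co-treated with a PPAR-delta agonist as stimulator during compound exposure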
Procedure, shortened: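 Fluorescence from CCF4-loaded GeneBLAzer PPAR-delta-UAS-bla HEK293T cells (2 hrs RT loading) quantified reporter inhibition after an 18 hr, 37 C compound exposure across a titration.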

[3] = qHTS assay for small molecule agonists of retinoid X receptor alpha signaling (AID 588544); settings: HEK293T RXRa-UAS-bla, beta-lactamase reporter, 18 h; 530 nm emission;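 on activation: 0% = DMSO basal wells and 100% = reference agonist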
[4] = target: Retinoic acid receptor RXR-alpha (Homo sapiens) (UniProt P19793); assay: as above
[5] = target: Thyroid hormone receptor beta (Homo sapiens) (UniProt P10828); assay: qHTS assay for small molecule agonists of thyroid hormone receptor beta signaling (AID 588545);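 further: 0% = DMSO only and 100% = 10 nM T3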
Procedure, shortened: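 Compounds were tested as agonists in TR-UAS-bla-GripTite HEK 293 cells. After 18 hrs at 37 C, CCF4 substrate was added and fluorescence read after 2 hrs at room temperature.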

[6] = qHTS assay for small molecule antagonists of retinoid X receptor alpha signaling (AID 588546; active means well fitted inhibition curve with a large enough effect in the signal ratio, with a control signal flat, not every such curve was filed as active; the % refers to the signal ratio;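 further: cells stimulated with 9-cis-retinoic acid as agonist; on the % scale 0 is the no-effect control and ±100 the full control effect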); settings: HEK293T RXRa-UAS-bla, beta-lactamase ratio, antagonist mode; measured here: W530 green channel, cytotoxicity proxy
Procedure, shortened: (§1)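 Beta-lactamase reporter inhibition, read as CCF4 fluorescence ratio (ex 405, em 460/530 nm) after 2 h at RT. HEK293T UAS-bla cells, 2500/well, were stimulated with 9-cis-RA at 500 or 100 nM final alongside test compound for 18 h at 37 C.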

[7] = target: Retinoic acid receptor RXR-alpha (Homo sapiens) (UniProt P19793); assay: as above; settings: HEK293T RXRa-UAS-bla, beta-lactamase ratio, antagonist mode
Procedure, shortened: as §1

[8] = target: Thyroid hormone receptor beta (Homo sapiens) (UniProt P10828); assay: qHTS assay for small molecule antagonists of thyroid hormone receptor beta signaling (AID 588547; active means well fitted inhibition curve with a large enough effect in the signal ratio, with a control signal flat, not every such curve was filed as active; the % refers to the signal ratio;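 further: cells stimulated with 0.4 nM T3 agonist during compound exposure; series mostly up to about 77 µM; on the % scale 0 is the no-effect control and ±100 the full control effect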); settings: TR-UAS-bla HEK293, beta-lactamase ratio, antagonist mode, 18 h
Procedure, shortened: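 TR-UAS-bla GripTite HEK293 cells in 2% charcoal/dextran FBS medium; compounds 0.59 nM to 92 uM with T3 at 0.4nM final, 18 h at 37 C. Beta-lactamase read by CCF4 fluorescence (460/530 nm); Hill fits gave IC50 and efficacy.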

[9] = qHTS assay for environmental chemicals that activate the Aryl hydrocarbon Receptor (AhR) signaling pathway (AID 651777; active means well fitted curve in the direction sought with a large enough effect; an effect the other way counts as inactive or inconclusive; further: % of control where 0% means no effect; nearly all actives have a fitted effect of over 15% in size); settings: 1A2-DRE human hepatoma cells, luciferase, 24 h; activation: stronger effect = higher value
Procedure, shortened: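 1A2-DRE human hepatoma reporter line; 1,200 cells/well; cmpd or DMSO 24 h, 37 C/5% CO2; One-Glo 30 min RT; luciferase lum.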

[10] = target: Peroxisome proliferator-activated receptor alpha (Homo sapiens) (UniProt Q07869); assay: qHTS assay for small molecule agonists of the peroxisome proliferator-activated receptor alpha (PPARalpha) signaling pathway (AID 651778; active means well fitted curve in the direction sought with a large enough effect; an effect the other way counts as inactive or inconclusive; further: % of control where 0% means no effect); settings: PathHunter PPARalpha complementation, chemiluminescence, 6 h; max response: stronger effect = higher value
Procedure, shortened: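 Enzyme-fragment complementation assay in which ligand-bound PPARalpha translocates and forms an active enzyme that generates chemiluminescence. Cells were plated overnight, exposed to compound for 6 hr at 37 C, and then given detection reagent for 60 min at room temperature.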

[11] = qHTS assay for small molecule agonists of the antioxidant response element (ARE) signaling pathway measured by Nrf2-dependant transcriptional activity (AID 720636; active means well fitted curve in the direction sought with a large enough effect in the repeat runs; an effect the other way counts as inactive or inconclusive;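 further: HepG2 cells with an ARE-driven luciferase reporter; % of control where 0% means no effect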)
Procedure, shortened: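 Cells: ARE-luc HepG2 with Nrf2-responsive luciferase. Medium contained 1% dialyzed FBS. Compound exposure lasted 16 hr at 37 C and 5% CO2, followed by ONE-Glo luciferase detection.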

[12] = qHTS assay for small molecule agonists of the antioxidant response element (ARE) signaling pathway measured by Nrf2-dependant transcriptional activity - cell viability counter screen (AID 720653; active means well fitted curve in the direction sought with a large enough effect in the repeat runs; an effect the other way counts as inactive or inconclusive; further: on the % scale 0 is the no-effect control and ±100 the full control effect); settings: ARE-bla HepG2 viability, CellTiter-Glo ATP luminescence, 16 h; max response: stronger effect = lower value
Procedure, shortened: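 ARE-bla HepG2 cells treated with compounds for 16 h at 37C; this counter screen measures viability as intracellular ATP by CellTiter-Glo luminescence after 30 min at room temperature.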

[13] = qHTS assay for cell viability of HEK293 cells (AID 743288; active means well fitted curve in the direction sought with a large enough effect; an effect the other way counts as inactive or inconclusive; further: on the % scale 0 is the no-effect control and ±100 the full control effect; nearly all actives have a fitted effect of over 50% in size); settings: ATP luminescence (CellTiter-Glo), 18 h; max response: stronger effect = lower value
Procedure, shortened: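 ATP luminescence (CellTiter-Glo) reports metabolically competent cell number after parental HEK293 cells, 2,000/well, were treated with DMSO-dissolved compounds for 18 h at 37 C; reagent incubation 30 min, room temperature.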

[14] = qHTS assay for cell viability of the p53RE-bla HCT-116 cell line (AID 743292; active means well fitted curve in the direction sought with a large enough effect; an effect the other way counts as inactive or inconclusive; further: on the % scale 0 is the no-effect control and ±100 the full control effect; nearly all actives have a fitted effect of over 55% in size)
Procedure, shortened: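 HCT-116 p53RE-bla cells seeded 4,000/well; 5 h at 37 C; compound (DMSO) added; 16 h at 37 C; CellTiter-Glo added, 30 min RT; luminescence read.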

[15] = target: Nuclear receptor subfamily 1 group I member 2 (Rattus norvegicus) (UniProt Q9R1A7); assay: qHTS assay for small molecule activators of the rat pregnane X receptor (rPXR) signaling pathway (AID 651751; call rule not given here; further: 0% is about no effect); settings: rPXR reporter cells, luciferase (One-Glo), 24 h
[16] = qHTS assay for small molecule activators of the human pregnane X receptor (PXR) signaling pathway (AID 720659; call rule not given here; further: 0% is about no effect)
[17] = target: Vitamin D3 receptor (Homo sapiens) (UniProt P11473); assay: qHTS assay for small molecule antagonists of vitamin D receptor signaling (AID 588541)
Procedure, shortened: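 VDR-UAS-bla HEK293T cells in 2% charcoal-stripped FBS were stimulated with 1-alpha,25-dihydroxyvitamin D3 (3 nM final) plus compound for 16 h at 37 C. The beta-lactamase CCF4 readout was normalized to 50 nM agonist and DMSO, and Hill fits gave IC50.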

[18] = target: Vitamin D3 receptor (Homo sapiens) (UniProt P11473); assay: qHTS assay for small molecule agonists of vitamin D receptor signaling (AID 588543);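 further: 0% = DMSO basal and 100% = reference agonist control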
Procedure, shortened: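 β-lactamase reporter, VDR-UAS-bla HEK293T, agonist mode. Cells plated 5 h at 37 °C, compound titration 16 h at 37 °C, CCF4 dye 2 h RT, ratio 460/530 nm. Hill fit → EC50, efficacy vs 50 nM 1α,25-(OH)2D3.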

Sequence of Peroxisome proliferator-activated receptor alpha (Homo sapiens) (Q07869 whole entry, looked up, the tested form may be a part): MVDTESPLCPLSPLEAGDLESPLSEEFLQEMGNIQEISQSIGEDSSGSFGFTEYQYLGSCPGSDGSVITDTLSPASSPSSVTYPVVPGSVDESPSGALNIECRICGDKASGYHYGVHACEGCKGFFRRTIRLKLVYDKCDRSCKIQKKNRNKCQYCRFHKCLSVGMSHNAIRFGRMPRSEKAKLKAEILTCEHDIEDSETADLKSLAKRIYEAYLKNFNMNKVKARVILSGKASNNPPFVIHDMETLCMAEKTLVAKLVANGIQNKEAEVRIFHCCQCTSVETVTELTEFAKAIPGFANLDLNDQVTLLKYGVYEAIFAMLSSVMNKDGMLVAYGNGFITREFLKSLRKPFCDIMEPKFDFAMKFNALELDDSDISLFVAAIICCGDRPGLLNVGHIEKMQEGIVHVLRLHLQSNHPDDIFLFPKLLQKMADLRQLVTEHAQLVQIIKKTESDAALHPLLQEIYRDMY
Sequence of Thyroid hormone receptor beta (Homo sapiens) (P10828 whole entry, looked up): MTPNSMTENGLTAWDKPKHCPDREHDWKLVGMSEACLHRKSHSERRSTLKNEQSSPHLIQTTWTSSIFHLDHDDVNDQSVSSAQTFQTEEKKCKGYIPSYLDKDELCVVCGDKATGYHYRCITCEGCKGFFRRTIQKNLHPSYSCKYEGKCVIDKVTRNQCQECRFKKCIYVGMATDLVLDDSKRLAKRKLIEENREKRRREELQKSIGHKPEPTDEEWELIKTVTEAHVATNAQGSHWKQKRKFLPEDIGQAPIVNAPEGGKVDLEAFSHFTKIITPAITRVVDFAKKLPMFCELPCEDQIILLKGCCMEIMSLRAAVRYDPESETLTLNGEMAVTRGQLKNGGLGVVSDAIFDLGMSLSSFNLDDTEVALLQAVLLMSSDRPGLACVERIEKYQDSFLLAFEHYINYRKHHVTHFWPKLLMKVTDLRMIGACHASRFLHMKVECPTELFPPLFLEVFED
Sequence of Retinoic acid receptor RXR-alpha (Homo sapiens) (P19793 whole entry, looked up): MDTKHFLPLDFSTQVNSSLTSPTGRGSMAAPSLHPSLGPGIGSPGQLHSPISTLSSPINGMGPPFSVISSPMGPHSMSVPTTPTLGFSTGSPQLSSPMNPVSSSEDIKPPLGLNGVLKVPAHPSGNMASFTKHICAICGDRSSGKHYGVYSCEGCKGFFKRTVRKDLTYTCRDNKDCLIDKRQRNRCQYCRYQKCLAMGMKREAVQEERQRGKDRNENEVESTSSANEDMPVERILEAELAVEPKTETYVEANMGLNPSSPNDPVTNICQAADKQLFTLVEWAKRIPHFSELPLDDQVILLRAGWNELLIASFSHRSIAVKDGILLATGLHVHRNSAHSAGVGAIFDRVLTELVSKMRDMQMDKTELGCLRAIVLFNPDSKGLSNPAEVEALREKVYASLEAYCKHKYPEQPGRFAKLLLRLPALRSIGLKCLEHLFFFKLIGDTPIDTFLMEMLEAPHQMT
Sequence of Estrogen receptor (Homo sapiens) (P03372 whole entry, looked up): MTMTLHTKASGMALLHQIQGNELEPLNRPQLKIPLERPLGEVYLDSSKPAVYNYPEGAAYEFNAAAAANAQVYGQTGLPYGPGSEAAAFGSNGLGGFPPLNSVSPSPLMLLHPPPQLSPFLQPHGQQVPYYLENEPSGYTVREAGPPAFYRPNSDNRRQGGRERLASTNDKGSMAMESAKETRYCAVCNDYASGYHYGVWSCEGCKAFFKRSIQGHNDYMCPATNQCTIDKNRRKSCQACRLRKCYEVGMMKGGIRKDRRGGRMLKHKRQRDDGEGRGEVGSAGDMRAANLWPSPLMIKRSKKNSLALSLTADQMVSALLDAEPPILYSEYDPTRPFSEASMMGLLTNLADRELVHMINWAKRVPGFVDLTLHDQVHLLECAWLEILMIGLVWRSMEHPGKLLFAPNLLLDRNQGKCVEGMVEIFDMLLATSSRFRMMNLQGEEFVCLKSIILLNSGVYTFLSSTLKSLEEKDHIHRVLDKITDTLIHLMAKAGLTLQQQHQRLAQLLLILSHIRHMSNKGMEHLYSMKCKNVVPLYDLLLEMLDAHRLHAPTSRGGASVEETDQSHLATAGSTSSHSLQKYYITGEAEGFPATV
Sequence of Vitamin D3 receptor (Homo sapiens) (P11473 whole entry, looked up): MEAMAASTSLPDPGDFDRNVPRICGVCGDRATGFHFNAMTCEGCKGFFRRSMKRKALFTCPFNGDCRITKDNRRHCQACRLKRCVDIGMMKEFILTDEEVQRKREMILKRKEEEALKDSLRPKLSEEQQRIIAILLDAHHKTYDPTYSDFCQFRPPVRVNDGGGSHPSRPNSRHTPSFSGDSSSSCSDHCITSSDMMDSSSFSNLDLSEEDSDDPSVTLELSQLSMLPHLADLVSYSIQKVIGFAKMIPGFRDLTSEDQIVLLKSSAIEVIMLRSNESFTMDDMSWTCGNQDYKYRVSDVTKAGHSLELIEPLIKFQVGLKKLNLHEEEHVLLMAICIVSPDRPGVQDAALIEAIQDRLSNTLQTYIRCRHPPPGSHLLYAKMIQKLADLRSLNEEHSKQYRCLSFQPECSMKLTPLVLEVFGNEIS
Sequence of Nuclear receptor subfamily 1 group I member 2 (Rattus norvegicus) (Q9R1A7 whole entry, looked up): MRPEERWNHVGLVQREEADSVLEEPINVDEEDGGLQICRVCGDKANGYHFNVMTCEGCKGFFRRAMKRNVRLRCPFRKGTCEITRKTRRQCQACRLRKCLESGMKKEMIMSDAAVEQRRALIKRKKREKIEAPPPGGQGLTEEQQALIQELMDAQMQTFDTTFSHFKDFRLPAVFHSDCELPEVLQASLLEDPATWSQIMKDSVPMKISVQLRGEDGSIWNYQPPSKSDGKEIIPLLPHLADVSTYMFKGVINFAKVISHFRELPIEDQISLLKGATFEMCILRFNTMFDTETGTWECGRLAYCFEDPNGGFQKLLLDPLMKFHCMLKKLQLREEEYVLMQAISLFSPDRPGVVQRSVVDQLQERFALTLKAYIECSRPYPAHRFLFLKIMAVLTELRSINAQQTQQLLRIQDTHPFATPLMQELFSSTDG

SMILES	Potency [1]	max response [2]	max response [3]	Potency [4]	Potency [5]	max response [6]	max response [7]	activity change % (negative = inhibition) [8]	activation [9]	max response [10]	Potency [11]	max response [12]	max response [13]	Potency [14]	max response [15]	outcome [16]	Potency [17]	outcome [18]
O=C(O)c1cccc(C(=O)O)c1	inactive	-2.92%	-13%	inactive	inactive	-5.27%	-3.25% (inactive)	17% (inactive)	-2.6% (inactive)	-0.8% (inactive)	inactive	-9.16% (inactive)	-0.837% (inactive)	inactive	0.205% (inactive)	inactive	–	–
COc1ccc(OC)c(OC)c1	inactive	–	-0.39%	inactive	inactive	-10%	2.37% (inactive)	7.13% (inactive)	0.552% (inactive)	0.14% (inactive)	inactive	7.1% (inactive)	-1.79% (inactive)	–	3.06% (inactive)	inactive	inactive	inactive
C[Si](C)(C)N[Si](C)(C)C	inactive	–	-0.733%	inactive	inactive	-10.7%	1.24% (inactive)	-1.93% (inactive)	–	-0.0059% (inactive)	inactive	1.14% (inactive)	–	inactive	–	–	inactive	inactive
